About 83,000 compounds went through this panel and 20% of them were active in at least one assay; those are over-represented in the sample as a whole.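 Percent growth is the endpoint: 0 to 100 indicates growth inhibition (40 means 60% inhibition), 0 means no net growth, and negative values indicate cell death.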 Activity calls are given as the source filed them. The calls were made as follows: active = growth percent below 10; inactive = the rest.
Each molecule was assayed on HL-60(TB) leukemia (assay: NCI-60 one-dose screen, 48 h (100 = growth as untreated, 0 = no growth, -100 = all killed)). Details: 10 µM unless noted.

| SMILES | growth |
| --- | --- |
| COc1cc2c3c(cccc3c1)C(=O)N(CCN1CCCC1)C2=O | 26% (inactive) |
| Cc1ccccc1Nc1cc(O)c2c(=O)cc(-c3ccccc3)oc2c1 | 8.58% (active) |
| COP(=O)(OC)C(c1ccc(O)cc1)(c1ccc(O)cc1)c1ccc(O)cc1 | 93.4% (inactive) |
| COc1cc(-c2cc(-c3nc4cc(Cl)c(Cl)cc4[nH]3)[nH]n2)cc(OC)c1OC | 14.2% (inactive) |
| CCOC(=O)C1CN(Cc2ccccc2)C(=O)C1=O (centres undefined) | 7.35% (active) |
| O=c1oc2ccc(Br)cc2c(=O)n1-c1ccc(F)cc1F | -1.95% (active) |
| CCCCOc1nc2ccc(OC)cc2cc1-c1cc(-c2ccc(Cl)cc2)nc(-c2ccc(Cl)cc2)c1 | 103% (inactive) |
| CCN1C2=C(SC(=S)C1=C1SC(C(=O)OC)=C(C(=O)OC)S1)SC(=Nc1ccc(OC)cc1)C2=O | 26% (inactive) |
| COc1cc(Cl)cc(-c2nn(-c3cccc(NC(=O)Nc4ccc(Cl)c(C(F)(F)F)c4)c3)cc2-c2ccncc2)c1 | -9.59% (active) |
| O=C(COc1ccc(/C=C2\Cc3ccc(Cl)cc3C2=O)cc1)Nc1nc2ccccc2s1 | 117% (inactive) |
| O=C1C(N2CCOCC2)=Cc2cccc3cccc1c23 | -26% (active) |
| CNC1=CC(=O)c2c(C(=O)OC)c(C)[n+]([O-])c(C)c2C1=O | 29% (inactive) |
| N#CC1=C(c2ccccc2)Nc2c(c(-c3ccc(Cl)cc3)nn2-c2ccccc2)C12C(=O)Nc1ccc(Cl)cc12 (centres undefined) | 48.2% (inactive) |
| COc1c(Cl)cc(Cl)c2ccc(C=C3C(=O)N(C)C(=O)N(C)C3=O)nc12 | 98.1% (inactive) |
